From PubChem BioAssay (NCATS)
“And” between values parts separate entries of the source, which are not always exact repeats. Identical values can stand only once. Results filed as inconclusive are left out. The source made the active and inactive calls. Unless noted, calls come from the whole dose curve.

Legend:
[1] = target: Peroxisome proliferator-activated receptor gamma (Homo sapiens) (UniProt P37231); experiment: qHTS assay for small molecule antagonists of peroxisome proliferator-activated receptor gamma signaling (AID 588537; active = well fitted inhibition curve with a large enough effect in the signal ratio, with a control signal flat, not every such curve was filed as active; the % refers to the signal ratio;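 note: reporter cells co-stimulated with 50 nM rosiglitazone agonist during compound treatment; % of control where 0% means no effect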)
Chain of Peroxisome proliferator-activated receptor gamma (Homo sapiens) (P37231 whole entry, looked up): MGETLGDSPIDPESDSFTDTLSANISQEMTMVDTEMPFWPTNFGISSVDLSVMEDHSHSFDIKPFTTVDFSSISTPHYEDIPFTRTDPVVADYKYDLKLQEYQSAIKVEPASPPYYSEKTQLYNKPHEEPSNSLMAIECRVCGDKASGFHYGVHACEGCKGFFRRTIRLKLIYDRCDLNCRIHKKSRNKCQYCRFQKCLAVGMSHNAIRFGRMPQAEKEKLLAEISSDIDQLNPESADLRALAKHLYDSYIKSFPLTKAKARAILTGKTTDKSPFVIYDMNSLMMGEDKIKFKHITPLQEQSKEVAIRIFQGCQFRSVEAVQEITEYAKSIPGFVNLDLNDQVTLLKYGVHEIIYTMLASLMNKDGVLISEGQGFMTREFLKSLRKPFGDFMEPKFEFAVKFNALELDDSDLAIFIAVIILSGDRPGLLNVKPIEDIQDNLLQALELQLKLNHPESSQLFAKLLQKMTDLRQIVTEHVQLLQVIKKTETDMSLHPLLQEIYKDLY
Procedure, shortened: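 Cell-based beta-lactamase assay; GW9662 served as the antagonist control. Stimulation used rosiglitazone, final 50 nM, 16 h, 37 C.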

[2] = target: Vitamin D3 receptor (Homo sapiens) (UniProt P11473); experiment: qHTS assay for small molecule antagonists of vitamin D receptor signaling (AID 588541);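 note: receptor activated by calcitriol during compound treatment; series mostly up to about 77 µM; % is set by controls: 0 for no effect and ±100 for the full control effect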
Chain of Vitamin D3 receptor (Homo sapiens) (P11473 whole entry, looked up): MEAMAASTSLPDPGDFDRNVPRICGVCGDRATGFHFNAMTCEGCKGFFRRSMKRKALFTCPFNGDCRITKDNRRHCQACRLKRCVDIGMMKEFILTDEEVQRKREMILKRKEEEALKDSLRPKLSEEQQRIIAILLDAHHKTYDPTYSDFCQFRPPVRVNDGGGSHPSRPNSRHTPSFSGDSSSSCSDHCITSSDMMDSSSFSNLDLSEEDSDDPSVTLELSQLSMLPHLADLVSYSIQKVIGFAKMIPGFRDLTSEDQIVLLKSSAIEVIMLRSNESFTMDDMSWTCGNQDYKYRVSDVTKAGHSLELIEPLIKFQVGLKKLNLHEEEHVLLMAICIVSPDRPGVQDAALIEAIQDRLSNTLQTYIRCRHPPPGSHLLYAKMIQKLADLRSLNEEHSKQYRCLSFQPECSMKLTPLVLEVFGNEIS
Procedure, shortened: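 Antagonist-mode beta-lactamase reporter assay: HEK293T VDR-UAS-bla cells were exposed to titrated compound alongside 1-alpha,25-dihydroxyvitamin D3 at 3 nM final for 16 h. Values were normalized to the 50 nM agonist control and DMSO basal, with IC50 and efficacy from Hill equation fits.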

[3] = target: Vitamin D3 receptor (Homo sapiens) (UniProt P11473); experiment: qHTS assay for small molecule agonists of vitamin D receptor signaling (AID 588543);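 note: 0% = DMSO basal and 100% = reference agonist control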
Procedure, shortened: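 GeneBLAzer VDR-UAS-bla HEK293T cells in 2% charcoal-stripped FBS medium were dosed with compound titrations for 16 h at 37 °C; CCF4 β-lactamase readout (405 nm ex, 460/530 nm em). EC50 and efficacy from Hill fits, normalized to 50 nM calcitriol (100%) and DMSO (0%).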

[4] = qHTS assay for small molecule agonists of retinoid X receptor alpha signaling (AID 588544); conditions: HEK293T RXRa-UAS-bla, beta-lactamase reporter, 18 h; 530 nm emission
[5] = target: Retinoic acid receptor RXR-alpha (Homo sapiens) (UniProt P19793); experiment: as above
Chain of Retinoic acid receptor RXR-alpha (Homo sapiens) (P19793 whole entry, looked up): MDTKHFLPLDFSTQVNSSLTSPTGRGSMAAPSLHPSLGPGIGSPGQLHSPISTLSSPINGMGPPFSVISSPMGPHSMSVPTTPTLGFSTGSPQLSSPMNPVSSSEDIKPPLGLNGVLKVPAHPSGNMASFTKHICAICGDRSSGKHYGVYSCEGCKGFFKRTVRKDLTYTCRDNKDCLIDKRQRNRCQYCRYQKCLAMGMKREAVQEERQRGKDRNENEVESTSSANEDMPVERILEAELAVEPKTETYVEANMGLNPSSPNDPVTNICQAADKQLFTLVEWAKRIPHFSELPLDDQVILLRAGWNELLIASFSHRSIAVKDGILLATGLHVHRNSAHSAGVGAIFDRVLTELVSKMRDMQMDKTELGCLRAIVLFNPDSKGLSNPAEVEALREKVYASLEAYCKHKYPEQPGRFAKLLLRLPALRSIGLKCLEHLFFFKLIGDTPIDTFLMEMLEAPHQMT

[6] = target: Thyroid hormone receptor beta (Homo sapiens) (UniProt P10828); experiment: qHTS assay for small molecule agonists of thyroid hormone receptor beta signaling (AID 588545);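 note: 0% = DMSO only and 100% = 10 nM T3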
Chain of Thyroid hormone receptor beta (Homo sapiens) (P10828 whole entry, looked up): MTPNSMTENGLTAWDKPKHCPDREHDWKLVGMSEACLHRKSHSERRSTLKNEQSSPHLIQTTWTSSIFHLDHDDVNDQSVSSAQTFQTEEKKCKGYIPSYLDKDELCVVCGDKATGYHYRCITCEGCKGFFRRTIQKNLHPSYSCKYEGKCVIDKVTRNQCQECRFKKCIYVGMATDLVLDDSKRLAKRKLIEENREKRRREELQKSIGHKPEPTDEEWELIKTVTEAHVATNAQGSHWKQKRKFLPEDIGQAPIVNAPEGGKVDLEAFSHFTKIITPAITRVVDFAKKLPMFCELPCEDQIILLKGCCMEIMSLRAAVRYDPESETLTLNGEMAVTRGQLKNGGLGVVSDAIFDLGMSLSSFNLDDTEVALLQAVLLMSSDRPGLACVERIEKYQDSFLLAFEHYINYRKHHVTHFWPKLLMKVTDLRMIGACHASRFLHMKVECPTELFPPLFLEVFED
Procedure, shortened: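 Compounds were tested as agonists in TR-UAS-bla-GripTite HEK 293 cells. After 18 hrs at 37 C, CCF4 substrate was added and fluorescence read after 2 hrs at room temperature.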

[7] = qHTS assay for small molecule antagonists of retinoid X receptor alpha signaling (AID 588546; active = well fitted inhibition curve with a large enough effect in the signal ratio, with a control signal flat, not every such curve was filed as active; the % refers to the signal ratio;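 note: cells stimulated with 9-cis-retinoic acid as agonist; % is set by controls: 0 for no effect and ±100 for the full control effect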); conditions: HEK293T RXRa-UAS-bla, beta-lactamase ratio, antagonist mode; measured here: W530 green channel, cytotoxicity proxy
Procedure, shortened: (§1)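 Beta-lactamase reporter inhibition, read as CCF4 fluorescence ratio (ex 405, em 460/530 nm) after 2 h at RT. HEK293T UAS-bla cells, 2500/well, were stimulated with 9-cis-RA at 500 or 100 nM final alongside test compound for 18 h at 37 C.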

[8] = target: Retinoic acid receptor RXR-alpha (Homo sapiens) (UniProt P19793); experiment: as above; conditions: HEK293T RXRa-UAS-bla, beta-lactamase ratio, antagonist mode
Procedure, shortened: as §1

[9] = target: Thyroid hormone receptor beta (Homo sapiens) (UniProt P10828); experiment: qHTS assay for small molecule antagonists of thyroid hormone receptor beta signaling (AID 588547; active = well fitted inhibition curve with a large enough effect in the signal ratio, with a control signal flat, not every such curve was filed as active; the % refers to the signal ratio;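 note: cells stimulated with 0.4 nM T3 agonist during compound exposure; series mostly up to about 77 µM; % is set by controls: 0 for no effect and ±100 for the full control effect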); conditions: TR-UAS-bla HEK293, beta-lactamase ratio, antagonist mode, 18 h
Procedure, shortened: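 Inhibition of T3-driven (0.4nM final) beta-lactamase reporter activity was measured over 0.59 nM to 92 uM compound after 18 h at 37 C. The cells were GripTite HEK293 TR-UAS-bla in charcoal/dextran-stripped serum, with CCF4 ratio read-out and IC50 from Hill fits.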

[10] = target: Voltage-gated inwardly rectifying potassium channel KCNH2 (Homo sapiens) (UniProt Q12809); experiment: qHTS Assay for Small Molecule Inhibitors of the Human hERG Channel Activity (AID 588834; active = well fitted inhibition curve with a large enough effect;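 note: top concentration of the series differs between compounds; % is set by controls: 0 for no effect and ±100 for the full control effect; lower thallium flux fluorescence means stronger hERG block; nearly all actives have a fitted effect of over 50% in size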)
Chain of Voltage-gated inwardly rectifying potassium channel KCNH2 (Homo sapiens) (Q12809 whole entry, looked up): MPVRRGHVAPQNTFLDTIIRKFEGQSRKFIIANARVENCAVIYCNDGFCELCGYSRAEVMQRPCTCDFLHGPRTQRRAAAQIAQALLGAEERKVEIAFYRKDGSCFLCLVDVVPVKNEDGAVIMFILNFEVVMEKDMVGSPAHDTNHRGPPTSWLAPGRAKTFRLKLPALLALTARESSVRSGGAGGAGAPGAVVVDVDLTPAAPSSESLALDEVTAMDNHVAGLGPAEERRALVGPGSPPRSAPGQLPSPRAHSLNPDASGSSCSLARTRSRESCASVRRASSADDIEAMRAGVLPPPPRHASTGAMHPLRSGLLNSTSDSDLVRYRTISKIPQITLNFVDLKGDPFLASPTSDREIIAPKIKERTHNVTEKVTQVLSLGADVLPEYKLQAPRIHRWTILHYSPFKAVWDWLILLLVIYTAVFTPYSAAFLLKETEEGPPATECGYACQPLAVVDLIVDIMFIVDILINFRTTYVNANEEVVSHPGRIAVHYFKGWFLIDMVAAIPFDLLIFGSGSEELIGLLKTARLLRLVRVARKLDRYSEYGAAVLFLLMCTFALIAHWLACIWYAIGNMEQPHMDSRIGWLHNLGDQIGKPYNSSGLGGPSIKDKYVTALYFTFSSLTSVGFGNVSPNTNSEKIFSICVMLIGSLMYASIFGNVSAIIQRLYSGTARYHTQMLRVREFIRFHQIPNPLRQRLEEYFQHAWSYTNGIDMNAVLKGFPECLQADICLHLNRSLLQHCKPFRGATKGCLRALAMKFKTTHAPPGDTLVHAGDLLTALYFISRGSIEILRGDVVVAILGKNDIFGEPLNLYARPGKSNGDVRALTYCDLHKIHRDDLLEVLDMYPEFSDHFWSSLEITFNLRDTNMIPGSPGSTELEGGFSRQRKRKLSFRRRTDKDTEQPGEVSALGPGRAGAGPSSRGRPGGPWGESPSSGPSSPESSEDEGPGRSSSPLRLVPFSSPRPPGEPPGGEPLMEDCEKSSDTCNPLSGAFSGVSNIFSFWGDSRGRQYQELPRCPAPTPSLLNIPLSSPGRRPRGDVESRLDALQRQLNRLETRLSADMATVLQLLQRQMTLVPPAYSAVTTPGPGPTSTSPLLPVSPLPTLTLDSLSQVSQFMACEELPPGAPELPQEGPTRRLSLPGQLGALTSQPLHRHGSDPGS
Procedure, shortened: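 In hERG-transduced U2OS cells, dye-loaded for 1 hr at room temperature in dark, test compounds incubated 10 min at 37 °C before thallium stimulation. AC50 values derived by Hill modelling of concentration-response.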

OC[C@H]1O[C@@H]2O[C@H]3[C@H](O)[C@@H](O)[C@@H](O[C@H]4[C@H](O)[C@@H](O)[C@@H](O[C@H]5[C@H](O)[C@@H](O)[C@@H](O[C@H]6[C@H](O)[C@@H](O)[C@@H](O[C@H]7[C@H](O)[C@@H](O)[C@@H](O[C@H]1[C@H](O)[C@H]2O)O[C@@H]7CO)O[C@@H]6CO)O[C@@H]5CO)O[C@@H]4CO)O[C@@H]3CO
1.28% and -5.56%: max response [4]
2.15% and -14.7%: max response [7]
inactive: outcome [1] | outcome [2] | outcome [3] | outcome [5] | outcome [6] | max response [8] -7.96% and -14.1% | activity change % (negative = inhibition) [9] 12.7% and -5.44% | Potency [10]

CC1=CC(=O)NS(=O)(=O)O1
-7.78%: max response [4]
inactive: outcome [1] | outcome [2] | outcome [3] | outcome [5] | outcome [6] | max response [8] -5.24% and 0.185% | activity change % (negative = inhibition) [9] 2.81% | Potency [10]
-6.4% and -5.89%: max response [7]

NCCN
inactive: outcome [1] | outcome [2] | outcome [3] | outcome [5] | max response [8] -7.75%
-1.66%: max response [7]
-12.8%: max response [4]

C[Si](C)(C)O[Si](C)(C)C
inactive: outcome [1] | outcome [2] | outcome [3] | outcome [5] | outcome [6] | max response [8] -23.1% | activity change % (negative = inhibition) [9] 22.8% | Potency [10]
-7.56%: max response [4]
-6.12%: max response [7]

O=P(O)(O)O
6.72%: max response [7]
-7.11%: max response [4]
inactive: outcome [1] | outcome [2] | outcome [3] | outcome [5] | max response [8] 2.87% | activity change % (negative = inhibition) [9] -9.56% | Potency [10]

NCCO/C=C/[C@H](N)C(=O)O
inactive: outcome [1] | outcome [5] | outcome [6] | max response [8] -9.4% | activity change % (negative = inhibition) [9] 19.7% | Potency [10]
-3.57%: max response [4]
-8.31%: max response [7]
